# Assay outcomes as filed in PubChem BioAssay.
# The list is not random: actives were taken first. Their share in the collection is about 18%.
# TDP1 block – blocks human tyrosyl-DNA phosphodiesterase 1; AID 485290; Q9NUW8; recombinant TDP1, AlphaScreen DNA substrate cleavage; 350,000 tested, 0.28% active; Potency, µM (doses to about 130 µM), inactives show at the top dose activity change, negative = inhibition, actives largely listed as inhibitors; note: potency is the fitted concentration of half-maximal effect; % is set by controls: 0 for no effect and ±100 for the full control effect; nearly all actives have a fitted effect of over 40% in size
# Target sequence (Q9NUW8 whole entry, looked up): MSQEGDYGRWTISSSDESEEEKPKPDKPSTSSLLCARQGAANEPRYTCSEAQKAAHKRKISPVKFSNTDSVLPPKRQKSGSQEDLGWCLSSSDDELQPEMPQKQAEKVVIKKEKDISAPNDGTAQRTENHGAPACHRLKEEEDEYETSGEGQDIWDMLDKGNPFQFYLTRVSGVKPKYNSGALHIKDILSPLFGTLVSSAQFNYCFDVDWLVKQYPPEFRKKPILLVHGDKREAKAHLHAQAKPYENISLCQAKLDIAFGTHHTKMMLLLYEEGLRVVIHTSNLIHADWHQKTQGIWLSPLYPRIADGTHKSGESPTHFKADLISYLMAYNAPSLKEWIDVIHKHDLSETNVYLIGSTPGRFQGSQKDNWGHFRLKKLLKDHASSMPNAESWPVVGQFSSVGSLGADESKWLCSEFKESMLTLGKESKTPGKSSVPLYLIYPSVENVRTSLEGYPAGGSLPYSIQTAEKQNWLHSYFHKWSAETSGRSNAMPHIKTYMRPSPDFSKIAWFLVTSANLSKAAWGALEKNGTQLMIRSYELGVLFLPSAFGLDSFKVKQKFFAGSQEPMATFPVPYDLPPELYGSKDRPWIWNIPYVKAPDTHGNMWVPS
#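 Recombinant E. coli-expressed Tdp1 (1 nM) preincubated with compound 15 min at RT, then 5'-biotin/3'-phosphotyrosine-FITC DNA substrate (15 nM) added for 5 min. AlphaScreen beads (10 ug/ml) added, 10 min RT; tyrosine-FITC cleavage read as signal loss.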
# DT40 TDP1 CPT – DT40-hTDP1 cell growth loss with CPT. chicken DT40 Tdp1-/-;hTDP1 cells + 20 nM CPT, ATP luminescence, 48 h. Potency, µM (titrated, usually from 46.2 µM), for inactives: at the highest dose activity change, negative = growth inhibition, hits mostly inhibitors. 420,000 tested, 12% active. AID 686979; note: potency is the fitted concentration of half-maximal effect; % is set by controls: 0 for no effect and ±100 for the full control effect; nearly all actives have a fitted effect of over 55% in size
#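 Cell growth measured by CellTiter-Glo luminescence after a minimum 48 h, 37 C compound exposure with 20 nM CPT in Tdp1-knockout DT40 cells stably expressing hTDP1, seeded 400/well; qHTS titration format.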
# IL1B secr inh – inhibitors of inflammasome signaling (IL-1 beta secretion) | THP-1 LPS/ATP IL-1B secretion, AlphaLISA, 16 h; active compounds read low | activity change, % at 57.5 µM | 360,000 tested, 4.7% active | AID 743279; in the data active = activity change below about -50%; inconclusive = mostly about -30% to -49%; note: % is set by controls: 0 for no effect and ±100 for the full control effect
#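 Secreted IL-1B measured by AlphaLISA bead assay after 16 h compound exposure of THP-1 cells; compounds (final up to 57.5 uM) added 1 h before LPS (250 ng/mL) and ATP (1.25 mM) stimulation; lower signal means less secretion.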
# TDP1 cell noCPT – qHTS for Inhibitors of human tyrosyl-DNA phosphodiesterase 1 (TDP1): qHTS in cells in absence of CPT. DT40 Tdp1-/- hTDP1 cells, no CPT, ATP luminescence, 48 h. Potency, µM (highest dose often 46.2 µM), for the others: at the top dose activity change, negative = growth inhibition, actives largely listed as inhibitors. 420,000 tested, 15% active; note: potency is the fitted concentration of half-maximal effect; % is set by controls: 0 for no effect and ±100 for the full control effect; nearly all actives have a fitted effect of over 55% in size
#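 DT40 Tdp1-/-;hTDP1 cells, no CPT (DMSO vehicle only), 400 cells/well; compounds pin-transferred; ≥48 hr, 37 °C; CellTiter-Glo 30 min RT dark, luminescence read.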
# TGFb inhibitor – inhibitors of TGF-b signaling; HepG2 CAGA-GFP TGF-b/SMAD3 reporter, GFP fluorescence, 18 h; TGF-beta stimulated, 500 pg/mL final; Potency, µM (series often up to 46.1 µM), inactives show at the highest dose activity, negative = inhibition, actives largely listed as inhibitors; 410,000 tested, 1.2% active; AID 588855; note: potency is the fitted concentration of half-maximal effect; % is set by controls: 0 for no effect and ±100 for the full control effect; nearly all actives have a fitted effect of over 65% in size
#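 First, reporter cells (HEPG2 CAGA-GFP) rested 2 h at 37 degrees C. Next, compounds were pinned in and TGF-beta added to 500 pg/mL final. After 18 h, GFP was imaged per cell and summed per well.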
# HepG2 tox – kills HepG2 cells in TGF-b inhibitor counter-screen | HepG2 CAGA-GFP viability, ATP luminescence, 18 h | Potency, µM (series often up to 46.1 µM), inactives show at the top dose activity change, negative = cytotoxicity, usual class: cytotoxic | 410,000 tested, 0.76% active; note: potency is the fitted concentration of half-maximal effect
#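 HepG2 CAGA-GFP cells (1000/well, DMEM with 1% FBS) received compound, then TGF-beta at 500 pg/mL final, and were incubated 18 hours at 37 degrees C. Viability was read by CellTiter-Glo luminescence. Media-only wells were set as complete cell-killing and DMSO as no toxicity.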
# Active calls of the source: *; ? = inconclusive; / = not tested or not shown; [ ] = dose if it differs, or a comment. Unless noted, calls come from the whole dose curve; as a rule, active = well fitted curve in the direction sought with a large enough effect; inconclusive = small, poorly fitted or top-dose-only effect, or another doubt; inactive = no such curve, though single readings can be large; an effect the other way counts as inactive or inconclusive.
SMILES,TDP1 block,DT40 TDP1 CPT,IL1B secr inh,TDP1 cell noCPT,TGFb inhibitor,HepG2 tox
O=S(=O)(c1ccc(Cl)cc1)N1CCCC(c2nc(-c3ccc(F)cc3)no2)C1 (configuration not stated),-3%,15µM*,-26,?,2%,-3%
O=C(O)COc1ccccc1/C=N/NC(=O)c1cc(-c2ccc(Cl)cc2)nc2ccccc12,/,-14%,0,6.5µM*,0%,-12%
Cc1cc(Br)cn2c(Cc3ccsc3)c(-c3cccc(Cl)c3)nc12,/,-19%,7,?,-10%,-6%
COc1ccccc1C1CN(Cc2ccc(Sc3nncn3C)o2)Cc2ccccc2O1 (configuration not stated),/,-10%[9.04 µM],/,16µM*,/,/
CC(C)=CCC[C@H](C)C[C@@H]1Cc2[nH][nH]c(=O)c2[C@H](c2ccc(F)cc2)O1,/,?,-24,21µM*,/,/
C/C(Cl)=C\Cn1c(Nc2ccc(C)cc2)nc2c1c(=O)n(C)c(=O)n2C,2%,?,21,?,0%,-39%
CC1(C)OC2CC3C4CC(F)C5=CC(=O)C=C[C@@]5(C)[C@@]4(F)C(O)C[C@@]3(C)[C@]2(C(=O)CO)O1 (some centres not stated),18%,-13%,/,1%,/,/
CC(=O)C(=Cc1cn(-c2ccccc2)nc1-c1ccccc1)C(C)=O,-3%,23µM*,-7,?,3%,0%
COc1cccc(NC(=O)CN(C)CC(=O)Nc2cccc(C(F)(F)F)c2)c1,/,-7%,-17,?,-1%,-1%
NCCCC[C@H]1CNC(=O)C(=O)N1CCC12CC3CC(CC(C3)C1)C2,6%,10%,-6,-4%,-13%,0%
O=C(NCC1CC1)c1cc2c(c(-c3cccc(-c4ccccc4F)c3)n1)[C@H](CCO)N(C(=O)CC1CC1)C2,/,?,0,18µM*,/,/
CC1(C(=O)Nc2ccc(Cl)cc2)Cc2c(-c3ccc4c(c3)OCO4)ccnc2O1 (configuration not stated),/,?,64,?,13%,4%
O=C(Cc1csc2ccccc12)NCc1ccc(F)cc1,3%,10%,/,-18%,/,-3%
Cc1ccc(-n2nc3c(=O)n(CCCC(=O)NCCc4ccccc4Cl)nc(C)c3c2C)cc1,-3%,8.2µM*,/,15µM*,?,0%
CCn1c(=O)cc(OCC(=O)NCc2ccccc2Cl)c2ccccc21,6%,?,/,?,?,-25%
COc1cccc(C2c3c(ncn(-c4ccccc4-c4ccccc4)c3=N)Oc3ccc4ccccc4c32)c1 (configuration not stated),1%,/,/,/,/,/
CCn1nc(-c2ccccc2)c(-c2ccccc2)c(C(=O)Nc2ccc(S(N)(=O)=O)cc2)c1=O,5%,?,/,?,-14%,4%
CCOC(=O)Cc1cc(=O)n2[nH]c(C)c(-c3ccc(OC)cc3)c2n1,10%,?,-9,?,32%,-9%
CCCCC(C(=O)N/N=C/c1ccccn1)C(=O)N/N=C/c1ccccn1,2%,-5%,/,-11%,?,-42%
CCS(=O)(=O)n1nc(-c2ccco2)nc1NCc1ccc(C(C)C)cc1,-2%,?,/,16µM*,?,-6%
COC(=O)c1c(NC(=O)C2COc3ccccc3O2)sc2c1CCN(Cc1ccccc1)C2 (configuration not stated),2%,16µM*,-3,21µM*,0%,-7%
O=c1[nH]cnc2c1ncn2-c1ccc(Cl)cc1,/,5%,10,25%,-3%,9%
CN(Cc1ccccc1)C(=O)C1CCN(S(=O)(=O)c2ccc3c(c2)oc(=O)n3C)CC1,-1%,-21%,/,-11%,-20%,-4%
CCCNC(=O)C1(C)CCCN(C(=O)c2cc(C)nn2C(C)(C)C)C1 (configuration not stated),/,12µM*,28,?,7%,-5%
O=C(NC(Cc1c[nH]c2ccccc12)C(=O)O)OCC1c2ccccc2-c2ccccc21 (configuration not stated),/,8%,53,7%,-3%,5%
SMILES,TDP1 block,DT40 TDP1 CPT,IL1B secr inh,TDP1 cell noCPT,TGFb inhibitor,HepG2 tox
Cc1nc(NC(=O)c2ccc(OCC(C)C)cc2)sc1Cc1ccc2c(c1)OCO2,3%,?,-12,16µM*,?,-21%
CCCCn1cc2c(c1-c1ccccc1Br)c(=O)n(C)c(=O)n2C,7%,23µM*,/,16µM*,-7%,-17%
CCOc1ccc(-c2n[nH]c(C)c2-c2ccccc2OC)c(O)c1,-4%,13µM*,-55*,?,-11%,-34%
CC(C)(C)c1ccc(OCC(O)CN2CCc3ccccc3C2)cc1 (configuration not stated),/,8.2µM*,0,16µM*,?,-175%
Cc1cccc(-n2ncc3c(=O)[nH]c(SCC(=O)N4CC(=O)Nc5ccccc54)nc32)c1,-1%,?,47,16µM*,15%,2%
COc1cc2c(cc1OC)CN(Cc1ccccc1)CC2,/,-1%,5,-30%,2%,2%
O=C(c1cccc(F)c1)N1CCC2(CC1)CN(c1ccccn1)C2,/,15µM*,/,?,/,/
CN(CC(=O)Nc1ccccc1Br)C(=O)CCCSc1nc2ccccc2[nH]1,/,-10%,5,-22%,?,10%
CCCc1ccc(Oc2cc(N3CCOCC3)nc(-c3ccccc3)n2)cc1,/,29µM*,12,?,11%,-2%
N#CC1(C#N)C(c2ccccc2)OC23CCCCC2C1(C#N)C(=N)O3 (configuration not stated),-2%,-1%,-8,-15%,32%,26%
Cc1c(C#N)c(O)n(C)c(=O)c1N=Nc1ccc(S(N)(=O)=O)cc1,4%,?,-19,13µM*,-33%,-7%
COC(=O)c1[nH]c2ccc(Cl)cc2c1NC(=O)CN1CCc2cc(OC)c(OC)cc2C1,10%,?,-11,21µM*,?,-27%
CCOc1ccc2cc(/C=C/C(=O)c3ccco3)c(Cl)nc2c1,0%,?,?,21µM*,-5%,0%
CCOc1ccc(CCNC(=O)c2ccc3ccccc3n2)cc1OCC,0%,18µM*,11,8.2µM*,-5%,-26%
CC(C)(C)c1ccc(C(=O)NCCCNC(=O)c2ccccn2)cc1,-6%[0.0935 µM],?,10,-29%,-15%,-7%
COC(=O)CC1Oc2ccccc2-n2cc(-c3ccc(Cl)cc3)nc21 (configuration not stated),5%,7.3µM*,/,1.8µM*,-7%,3%
Oc1ccccc1C1=Nc2nc3ccccc3n2C(c2ccccc2)C1 (configuration not stated),12%,21µM*,-9,18µM*,10%,-2%
CCCCCCc1cc2cc(-c3nnc(-c4ccccc4O)o3)c(=O)oc2cc1O,1%,8.2µM*,0,7.3µM*,13%,-12%
C=C(CCC12O[C@H](C(=O)O)[C@@](O)(C(=O)O)[C@](C(=O)O)(O1)[C@H](OC(=O)/C=C/[C@@H](C)C[C@@H](C)CC)[C@H]2O)[C@@H](OC(C)=O)[C@H](C)Cc1ccccc1,6%,/,/,/,/,/
CC(C)COP(=O)(OCC(C)C)C(O)c1ccc(N(C)C)cc1 (configuration not stated),8%,2%,8,?,-27%,-13%
